Source: PubChem
IMPase Li cell = IMPase inhibition in cells with lithium potentiation; CHO-M1 cells, IP1 TR-FRET (IP-One), carbachol + lithium; Potency, µM (doses to about 59.4 µM), most hits filed as inhibitors; hit rate 0.35% among 210,000; active means well fitted inhibition curve with a large enough effect; inconclusive means small, poorly fitted or top-dose-only effect; inactive means no such curve, though single readings can be large or run the other way;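 further: IP1 builds up when IMPase is blocked and the TR-FRET signal falls; nearly all actives have a fitted effect of over 50% in size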
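CHO cells stably expressing M1 receptor (2000/well) were cultured 16–30 h, then exposed to compounds with a small lithium addition for 30 min at 37C. IP1 was measured by TR-FRET competition; AC50 from Hill fits.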
IMPase cell inh = membrane-permeable compound that blocks inositol monophosphatase | AID 901 | inhibition (IP1 accumulation), % at 46.1 µM | P97697 | CHO-M1 cells, IP1 accumulation, HTRF TR-FRET ratio | 120,000 tested, under 10 active; active means well fitted curve in the direction sought with a large enough effect in the signal ratio, not every such curve was filed as active; inconclusive means small, poorly fitted or top-dose-only effect, or a change in a side signal; inactive means no such curve, though single readings can be large or run the other way; the % refers to the signal ratio;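 further: cells stimulated with carbachol in lithium chloride buffer; higher means more IMPase inhibition seen as more IP1 and lower FRET ratio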
Target sequence (P97697 whole entry, looked up): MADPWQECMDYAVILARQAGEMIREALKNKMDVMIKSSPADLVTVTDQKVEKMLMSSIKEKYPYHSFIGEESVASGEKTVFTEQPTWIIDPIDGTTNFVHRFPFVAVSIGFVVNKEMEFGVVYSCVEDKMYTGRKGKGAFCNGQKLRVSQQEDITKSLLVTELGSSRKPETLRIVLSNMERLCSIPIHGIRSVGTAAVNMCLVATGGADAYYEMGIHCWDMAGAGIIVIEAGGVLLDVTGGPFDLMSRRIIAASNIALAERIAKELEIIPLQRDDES
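Elevated IP1 in lysates lowers TR-FRET signal (665/620 ratio and 620 channel reported). Cells were CHO-M1, given carbachol (50 uM as added) plus 50mM LiCl, pH 7.4, 30 min, 37C; compounds titrated up to 46 uM; AC50 by Hill equation.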
Lamin A splicing = LMNA splicing modulation. HeLa LMNA splicing GFP/RFP minigene ratio, 48 h. Potency, µM (top dose mostly 46.1 µM), hits mostly inhibitors. hit rate 0.01% among 200,000. AID 1487; active means well fitted inhibition curve with a large enough effect in the signal ratio, with a control signal flat, not every such curve was filed as active; inconclusive means small, poorly fitted or top-dose-only effect, or effect the other way, or a change in a side signal; the % refers to the signal ratio
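Read-out is the ratio of GFP to DsRed2 object intensity, acquired by 488 nm laser-scanning cytometry on HeLa lamin A-EGFP minigene reporter cells. Compound incubation 48 hrs at 37 °C in Opti-MEM with 2% FBS; DMSO 0.5% final.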
Hits are given with their value; 0 = inactive; ? = inconclusive; - = not tested or not shown; ! = repeats disagree; [ ] = remark or other dose. This is one part of a sample in which hits are shown more often than they occur.

SMILES	IMPase Li cell	IMPase cell inh	Lamin A splicing
Nc1c(C(=O)NCc2ccco2)sc2nc(N3CCOCC3)c3c(c12)CCCC3	10µM	0	?
Cc1nc(NCc2ccccc2)c2nc(-c3ccccc3)n(CCN3CCCCC3)c2n1	0	-	-
Cc1ccccc1OCC(=O)Nc1sc(C(=O)Nc2cccc(C)c2C)c(C)c1C#N	1µM	?	0
CC(C)CCNC(=O)Cc1c(C(=O)O)[nH]c2ccc(Cl)cc12	-	0	?
N#Cc1c(-c2ccco2)nc(SCC(=O)Nc2ccc(S(N)(=O)=O)cc2)[nH]c1=O	0	0	0
CC(=O)C1=C(C)NC(SCC(=O)c2ccccc2)=C(C#N)C1c1ccco1 (stereo not drawn)	0	0	?
Cc1ccc(-n2c(=O)[nH]c3c(oc4ccccc43)c2=O)cc1	0	-	0[9.22 µM]
O=S(=O)(CCc1ccccc1)c1nnnn1-c1ccccc1	0	-	-
COc1ccc(Cl)cc1NC(=O)NCCc1c(C)nn(C)c1C	-	-	0
Cc1cc(O)c2c(c1O)C(=O)c1c(O)cc(C)c(O)c1C2=O	0	-	-
CCCn1c(C)nc2c(N3CCC(N4CCN(C)CC4)CC3)nc(C)nc21	0	-	-
CCCCCCCCCCCCCCCCCCNC(=O)OCC(COP(=O)([O-])OCC[n+]1ccsc1)OC (stereo not drawn)	0	-	?
O=S(=O)(c1ccccc1)N1N=C(c2cccs2)CC1c1ccc(F)cc1 (stereo not drawn)	0	0	0
CCn1c2c(c3cc(OCC(C)C)ccc31)CCCC2=O	0	0[0.369 µM]	?
O=S(=O)(O)CCCc1cccc2ccccc12	0	-	-
CCOc1ccc(NC(=O)Nc2cc(-c3ccccc3)sc2C(=O)OC)cc1	0	0	0
CCN(CC)c1ncnc2ccc(Br)cc12	25.1µM	0	0
Nc1cc(Cl)c([N+](=O)[O-])cc1O	0	-	-
CCN(CC)C(=O)CSc1nc(N)c(C#N)c(-c2cccs2)c1C#N	0	0	0
COc1ccc(-c2nc3cnc(OC)nc3n(CCc3ccccc3)c2=O)cc1	7.08µM	-	0
Cc1ccc2[nH]c3c(=S)nc[nH]c3c2c1	13µM	?	0
COC(=O)[C@@H]1C[C@H]1[C@@H](NC(=O)Oc1ccc(F)cc1)c1ccccc1	0	-	-
CN(C)c1ccc(NC(=O)CCSc2nc(-c3ccco3)cc(C(F)(F)F)n2)cc1	-	0	-
COc1ccc(C(=O)Nc2nc3nccc(-c4ccccc4)n3n2)cc1	0	-	0
Cc1cc(C(=O)OCC(=O)c2ccc(Br)s2)c(C)o1	0	0	0
SMILES	IMPase Li cell	IMPase cell inh	Lamin A splicing
O=C(CSC1=NCCN1)c1ccccc1	0	-	-
CCCCC(CC)CNC(=O)CC1Nc2c3ccccc3nc(=S)n2C1=O (stereo not drawn)	12.6µM	-	-
FC(F)(F)c1nnc2c(Sc3ccc(Cl)cc3)nc3ccccc3n12	18µM	0	?
COc1ccc(-n2nc3cc(C)c(NC(=S)NC(=O)c4ccccc4C)cc3n2)cc1	12.6µM	0	?
O=C1c2ccccc2C(=O)N1c1ccc(Cc2ccc(N3C(=O)c4ccccc4C3=O)cc2)cc1	0	-	-
CCOC(=O)c1nn(-c2ccc(F)cc2)c2nc(-c3ccccc3)c(C#N)c(=O)n12	0	-	0
CCc1ccc(-n2nc(C)c3c(C)cc(=O)n(CC(=O)Nc4ccc(C(C)=O)cc4)c32)cc1	-	-	0
Cc1cccc(C)c1OC[C@@H](N)C(C)C	-	0	-
CCCCOC(=O)CNc1n[nH]c(=S)[nH]c1=O	4µM	?	0
CC(=O)c1sc(Nc2ccc(C)cc2)nc1C	0	-	0
C[C@H](Oc1ccc(Oc2cnc3ccc(Cl)cc3n2)cc1)C(=O)O	0	0	-
C[C@@]12CC[C@@H]3[C@@H](CC[C@H]4C[C@@H](O)CC[C@]43C)[C@H]1CC[C@@H]2c1cc(C(F)(F)F)n[nH]1	0	-	-
CCOC(=O)c1sc2nc(C)nc(SCC(=O)NC3CCS(=O)(=O)C3)c2c1C (stereo not drawn)	12.6µM	-	0
O=C(Nc1ccc(C(=O)N2CCOCC2)cc1)c1cc(-c2cccnc2)nc2ccc(Br)cc12	0	-	?
CCCCn1c(SCC(=O)Nc2cc(C)on2)nc2ccccc2c1=O	5.62µM	0	0
CNc1nc(-c2ccccc2C(F)(F)F)nc2ccccc12	0	-	0
Cn1ncc([N+](=O)[O-])c1C(=O)Nc1nc2ccccc2n1CCN1CCCCC1	7.9µM	0	0
CCOc1ccc(CCNC(=O)CCn2c(=O)c3cccn3c3ccc(F)cc32)cc1OCC	-	-	0
COc1ccc(-n2c(=O)c3ccccc3n(CC(=O)c3ccccc3)c2=O)cc1OC	0	-	-
Cc1nc(=S)c2ccccc2[nH]1	0	0	0
CCn1c2c(c3cc(Br)ccc31)CCC/C2=N\O	11µM	?	?
Cc1nc2ccccc2nc1-c1ccc(N=[N+]([O-])c2ccc(-c3nc4ccccc4nc3C)cc2)cc1	0	-	-
O=C(CCSc1nnc2ccccn12)Nc1ccc(F)cc1	0	0	0
N#CC1=C2SCN(Cc3ccccc3)CN2C(=O)CC1c1ccc2c(c1)OCO2 (stereo not drawn)	0	0	0
C=C1C[C@]23CC[C@H]4C(CO)(CO)C[C@@H](O)C[C@@]4(C)[C@@H]2CC[C@H]1C3	0	-	-
SMILES	IMPase Li cell	IMPase cell inh	Lamin A splicing
Cc1ccccc1OCC(=O)NC(=S)Nc1ccc2c3c(cccc13)CC2	0	0	0
CCc1ccc(-c2nc(NC(=O)c3ccc(OCC(=O)Nc4ccc(F)cc4)c(OC)c3)sc2C)cc1	7.9µM	?	0
CCNc1ncc2nc(-c3ccc(Cl)cc3)c(=O)n(Cc3cccs3)c2n1	0	-	?
CCCCn1c(SCC(=O)NC(C)CC)nc2ccc(N3CCOCC3)cc2c1=O (stereo not drawn)	11.2µM	0	0
COCCn1c(=O)c(-c2ccc(OC)cc2)nc2cnc(OC)nc21	0	-	-
COc1cc(C2C(C(=O)c3ccc(C)o3)=C(O)C(=O)N2c2cc(C)on2)ccc1O (stereo not drawn)	0	0	?
Cn1cc(-c2nc3cnc(Oc4ccccc4)nc3n(C)c2=O)c2ccccc21	7.08µM	-	?
COc1ccc(OC)c(C2C(C(=O)c3cccs3)=C(O)C(=O)N2c2cc(C)on2)c1 (stereo not drawn)	0	0	0
Clc1ccc(/C=C\c2nc(Cl)c(-c3ccc(Cl)cc3)c(Cl)n2)cc1	0	-	-
CC1CCN(c2nc3ccccc3nc2SCC(=O)Nc2ccccc2C(C)C)CC1	-	0	-
CCc1c(C(=O)O)[nH]c2ccc(Br)cc12	10µM	?	0
Cc1cccc(-c2nnc(-c3ccc(N)cc3)o2)c1	13µM	0	0
NS(=O)(=O)c1ccc(CCNC(=O)c2cc(-c3ccccn3)nc3ccc(Br)cc23)cc1	11µM	-	-
C[C@@H](O)CCC[C@H](O)/C=C/[C@H]1[C@H](O)CC(=O)[C@@H]1C/C=C\CCCC(=O)O	0	-	-
COc1cccc2sc(NC(=O)c3ccc(S(=O)(=O)N4CCC(C)CC4)cc3)nc12	-	-	0
COC(=O)Cn1c(=NC(=O)c2sc3ccccc3c2Cl)sc2cc(S(N)(=O)=O)ccc21	0	-	0
Cc1ccc2[nH]c3c(=O)n(N)c(C)nc3c2c1	0	-	0
